Test results as given in the supplement of paper PMC3334620.
In all, about 33,000 sequences were measured (“E-score (-0.5 to 0.5)”: median about -0.043, highest 2% from about 0.37 on). Many of the other results were omitted from the sample, so the highest values are more common in it than they were.

target: T1, Upc2 (UniProt Q12151); test: PBM E-score (8-mer binding enrichment) (E-score (-0.5 to 0.5)); higher = stronger / more preferred TF binding; settings: protein concentration: 200 nM; construct: GST-full length
T1 sequence: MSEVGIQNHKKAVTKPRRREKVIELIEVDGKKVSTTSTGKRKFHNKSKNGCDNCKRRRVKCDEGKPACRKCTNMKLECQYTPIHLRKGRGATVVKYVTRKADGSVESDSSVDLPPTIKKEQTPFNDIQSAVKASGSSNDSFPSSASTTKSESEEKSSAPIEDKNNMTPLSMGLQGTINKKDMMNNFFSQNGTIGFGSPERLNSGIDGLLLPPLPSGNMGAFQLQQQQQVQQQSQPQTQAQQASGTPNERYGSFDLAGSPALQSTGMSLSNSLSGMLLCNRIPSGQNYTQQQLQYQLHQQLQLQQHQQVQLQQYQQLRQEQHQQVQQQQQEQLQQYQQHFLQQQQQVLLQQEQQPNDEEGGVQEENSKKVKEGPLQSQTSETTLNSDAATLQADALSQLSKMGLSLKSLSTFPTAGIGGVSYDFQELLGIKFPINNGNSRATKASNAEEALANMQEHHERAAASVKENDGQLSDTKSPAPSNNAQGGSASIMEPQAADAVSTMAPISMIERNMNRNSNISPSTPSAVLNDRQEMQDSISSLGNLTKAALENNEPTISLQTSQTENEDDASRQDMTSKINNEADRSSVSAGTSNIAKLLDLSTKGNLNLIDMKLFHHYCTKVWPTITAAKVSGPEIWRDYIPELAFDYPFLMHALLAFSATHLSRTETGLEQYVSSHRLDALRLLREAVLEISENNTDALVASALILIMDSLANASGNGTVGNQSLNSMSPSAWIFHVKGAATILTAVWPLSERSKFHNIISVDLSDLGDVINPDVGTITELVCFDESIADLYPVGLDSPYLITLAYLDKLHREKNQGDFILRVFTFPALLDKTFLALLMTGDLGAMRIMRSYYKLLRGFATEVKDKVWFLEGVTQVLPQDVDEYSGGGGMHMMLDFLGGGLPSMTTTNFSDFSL
In short: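 Universal all-10-mer Agilent arrays, fresh or stripped once, were converted to double-stranded form by primer extension. GST-tagged yeast transcription factors from PURExpress in vitro transcription/translation, full-length or DNA-binding domain only, were applied at about 100-200 nM and detected with fluorescent anti-GST. After masliner normalisation, the Universal PBM Analysis Suite scored each ungapped eight-base word together with its reverse complement by E-score.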

| Sequence | PBM E-score |
| --- | --- |
| GCGCTCCA | -0.195 |
| GAACGGTA | 0.283 |
| GCTGAGAC | -0.203 |
| CACGTATA | 0.433 |
| ACCAGTGG | -0.247 |
| ACACGATA | 0.15 |
| CTACGAAG | 0.316 |
| AGTTACGC | 0.0981 |
| GCCTCCGC | -0.121 |
| ACATCGTG | -0.0454 |
| CCCGTATC | 0.339 |
| CTTGGCCC | -0.171 |
| CGCCACCC | -0.0595 |
| CGTATGAA | 0.405 |
| TGAATGCA | -0.0537 |
| ACAGTCCT | -0.319 |
| AAACATCG | -0.033 |
| CACTAGGA | -0.245 |
| ATTACCAA | -0.131 |
| CTTCTCGA | -0.187 |
| ATACTCAT | -0.111 |
| CTGTCGTC | 0.00126 |
| TACTCAGA | -0.0518 |
| GAGTAGGC | -0.18 |
| CTTTATAC | 0.303 |

| Sequence | PBM E-score |
| --- | --- |
| ACACACTC | -0.042 |
| CGTTCAAG | 0.407 |
| TAATACTA | 0.105 |
| ATCTGTAA | -0.0759 |
| AACGATCT | 0.381 |
| GCGAATTA | 0.179 |
| CGTACGCA | 0.345 |
| GAAGAAGC | -0.195 |
| CAACCTCG | 0.196 |
| GGTCGTAA | 0.421 |
| ACGTTTAG | 0.397 |
| GCGTATAA | 0.444 |
| CCGGAACC | -0.113 |
| ATCTGGTA | 0.044 |
| GGGAACGA | 0.466 |
| CTGTACGC | 0.375 |
| CAAACCGG | -0.0596 |
| ATCGAGGA | 0.0976 |
| CTCGCCCA | -0.102 |
| TGCTAGCA | -0.0249 |
| GTCGCTAA | 0.271 |
| CGTTAACA | 0.274 |
| AGAAACGG | 0.217 |
| CACCGTAC | 0.401 |
| CGACTTTC | 0.0358 |

| Sequence | PBM E-score |
| --- | --- |
| AGTGAACT | -0.117 |
| GCGGTACA | -0.0545 |
| AGTCGTTG | 0.0644 |
| TACGTATA | 0.423 |
| ACTTCGTG | 0.0872 |
| CGTAACGC | 0.324 |
| AAAGGGGC | -0.127 |
| GAAGTACC | 0.114 |
| ACAGATTA | -0.111 |
| AGTACAGC | -0.156 |
| GCCGAGAA | 0.068 |
| GTGGATAA | -0.151 |
| CACCGTAG | 0.0923 |
| ATGTACGG | 0.373 |
| ATTCGTAG | 0.285 |
| CGTAACGA | 0.374 |
| CACGAGAC | 0.0139 |
| CTGTAAAG | -0.0138 |
| GATTCGCA | 0.131 |
| CGGATACA | 0.201 |
| TAGTAAAA | 0.0664 |
| CGTATCAA | 0.37 |
| GGGTTACC | 0.0304 |
| GTCTCGTA | 0.456 |
| GGCAAGGA | -0.205 |

| Sequence | PBM E-score |
| --- | --- |
| GACGACAC | -0.079 |
| TAGGCAAA | -0.108 |
| GACGTTTA | 0.366 |
| GGTCGCAC | 0.138 |
| GGTTCAAC | 0.0526 |
| AGGTATAA | 0.198 |
| CCTATACG | 0.487 |
| CCACTGTA | 0.0804 |
| CACAGGCG | -0.208 |
| GGTACGAA | 0.459 |
| TTAACGAA | 0.448 |
| TCCACTCA | -0.17 |
| ATCTGAAG | -0.202 |
| TACGATAA | 0.416 |
| GAGCTTGC | -0.231 |
| CACGAACC | 0.101 |
| AACCTCGC | 0.0636 |
| CCGATACC | -0.00432 |
| ACTAAACG | 0.463 |
| AAAAGGGA | -0.2 |
| ATGTCTTG | -0.0852 |
| AACGAAGT | 0.415 |
| ATGCCAAC | 0.0593 |
| GGATACCA | -0.0879 |
| CACGAATA | 0.175 |

| Sequence | PBM E-score |
| --- | --- |
| TAATGCTA | -0.11 |
| GTCGCATA | 0.375 |
| CGTGCTTC | 0.014 |
| ACGAAACT | 0.382 |
| ACAACTAC | -0.129 |
| ATTCTAAA | 0.155 |
| AGTTCGAA | 0.0491 |
| AGCTACGA | 0.34 |
| AAACGGGT | 0.344 |
| ACTTTACT | -0.151 |
| AAGGACGT | 0.0675 |
| CGGGAACC | -0.12 |
| ACTGTTCG | 0.16 |
| GGATGCTA | -0.0482 |
| AGCAAGGA | -0.0783 |
| CCGATACA | 0.159 |
| ACCTTGGG | -0.219 |
| GCTGCAAC | -0.107 |
| ACTTTTCA | -0.0685 |
| CCGAAGAA | -0.127 |
| GGTATATA | 0.152 |
| CGGACTAC | -0.113 |
| ATCGTTCC | 0.43 |
| AGCTTTAC | 0.192 |
| AAAACGTA | 0.123 |

| Sequence | PBM E-score |
| --- | --- |
| CCTTGTCC | -0.205 |
| CTGTCGAA | -0.181 |
| CGACTCTC | 0.179 |
| ACACTACC | -0.098 |
| CAACGCTG | -0.0985 |
| CAACGACG | 0.296 |
| AGTGTACG | 0.417 |
| GATCACGA | -0.00109 |
| CAGCACGG | -0.256 |
| CATTCGTA | 0.416 |
| ACCTCGTG | 0.2 |
| GACGAATA | 0.0289 |
| ATTCGTAC | 0.452 |
| AAGGGGGC | 0.0404 |
| ACTACGAC | 0.272 |
| GTAAGCGA | 0.388 |
| CTCCTATA | -0.0688 |
| GTACGGGA | 0.389 |
| GGGTACCA | -0.275 |
| GCATCGGA | -0.0207 |
| CGGCTGCC | -0.0671 |
| ACACCGTA | 0.321 |
| ACGAGAAT | 0.396 |
| ACCACCTG | -0.0336 |
| ACGATACG | 0.391 |

| Sequence | PBM E-score |
| --- | --- |
| TCCCTCGA | -0.0965 |
| ATAGGTCC | -0.132 |
| ATTATAAC | -0.061 |
| CGCGTTCA | 0.242 |
| CCGTTCGC | 0.201 |
| CATTAGCG | 0.197 |
| ATTATACG | 0.482 |
| CGAGAGAA | 0.113 |
| GCCCTCGC | 0.219 |
| CACGAACA | 0.0853 |
| GGTCGTGA | -0.0444 |
| CACGAGAA | 0.0693 |
| GATACGAC | 0.468 |
| CTACGATA | 0.31 |
| GCTACTCC | -0.242 |
| CGCTCGTC | 0.127 |
| TGCGACAA | 0.141 |
| GGAAGAAA | -0.136 |
| ACTATGAA | -0.0506 |
| CCACGAGA | -0.277 |
| AACGAAAT | 0.398 |
| CCGGAGAC | -0.0181 |
